Source: PubChem BioAssay (National Center for Advancing Translational Sciences (NCATS))
Hits are enriched below; roughly 5.3% of the tested compounds scored in any of these assays.
KDM4E inh = qHTS Assay for Inhibitors of Human Jumonji Domain Containing 2E (JMJD2E); JMJD2E catalytic domain, FDH-coupled NADH fluorescence (FDH is formaldehyde dehydrogenase); Potency, µM (titrated, usually from 57.1 µM), for the others: top-dose activity change, negative = inhibition, usual class: inhibitors; hit rate 1.6% among 230,000; AID 2147, 2009; active means well fitted inhibition curve with a large enough effect, not every such curve was filed as active; inconclusive means small, poorly fitted or top-dose-only effect, or another doubt; inactive means no such curve, though single readings can be large or run the other way;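 further: potency means the concentration at half of the fitted maximal effect; 0% = wells with enzyme and -100% = buffer wells without enzyme; nearly all actives have a fitted effect of over 50% in size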
Target sequence (B2RXH2 1-337 limits assumed): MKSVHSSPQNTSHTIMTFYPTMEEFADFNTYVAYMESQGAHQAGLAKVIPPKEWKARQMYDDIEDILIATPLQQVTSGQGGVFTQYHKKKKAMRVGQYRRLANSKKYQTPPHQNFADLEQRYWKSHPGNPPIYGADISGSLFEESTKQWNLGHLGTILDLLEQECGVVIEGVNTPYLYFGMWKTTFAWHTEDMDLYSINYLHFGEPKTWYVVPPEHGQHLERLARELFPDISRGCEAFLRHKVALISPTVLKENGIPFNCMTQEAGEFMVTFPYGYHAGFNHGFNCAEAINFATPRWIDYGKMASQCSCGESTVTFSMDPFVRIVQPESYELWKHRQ
Sfp PPTase inh = qHTS Assay for Inhibitors of Bacillus subtilis Sfp phosphopantetheinyl transferase (PPTase). hit rate 3.5% among 310,000. Potency, µM, for the others: largest response in the series, negative = inhibition, usual class: inhibitors. 4'-phosphopantetheinyl transferase ffp (Bacillus subtilis), Q9F4F7. Biochemical Sfp PPTase activity, qHTS. AID 1490, 2009;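 further: the enzyme is Sfp with the accession as filed and its product quenches rhodamine fluorescence; potency means the concentration at half of the fitted maximal effect; 0% = enzyme reaction without inhibitor and -100% = no enzyme wells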
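Buffer: 50 mM Hepes-Na pH 7.6, 10 mM MgCl2, 0.01% Nonidet P-40, 0.01% BSA. Enzyme 15 nM, pre-exposed to compound 15 min; substrates then added and fluorescence change tracked over 30 min.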
Tau fluor counter = Counterscreen qHTS for Inhibitors of Tau Fibril Formation, Fluorescence Polarization | tau K18 P301L Alexa594 fluorescence, heparin fibrillization | Potency, µM (highest dose often 57.7 µM), inactives show top-dose activity change, negative = decrease | hit rate 0.93% among 280,000 | AID 1463, 2008; further: potency means the concentration at half of the fitted maximal effect; nearly all actives have a fitted effect of over 55% in size
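Human K18 P301L tau (15 uM unlabeled plus 0.24 uM Alexa 594-labeled, final) in 100 mM sodium acetate pH 7 was mixed with compound and 20 uM heparin and incubated 6 hr at 37 C.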
Tau fibril ThT = qHTS for Inhibitors of Tau Fibril Formation, Thioflavin T Binding. hit rate 2.1% among 270,000. Potency, µM (highest dose often 57.4 µM), for inactives: at the top dose activity, negative = inhibition, actives largely listed as inhibitors. recombinant tau K18 P301L, heparin-induced fibrillization, ThT fluorescence. AID 1460, 2008. Microtubule-associated protein tau (Homo sapiens), P10636; further: potency means the concentration at half of the fitted maximal effect; nearly all actives have a fitted effect of over 55% in size
Target sequence (P10636 561-689 P618L limits assumed): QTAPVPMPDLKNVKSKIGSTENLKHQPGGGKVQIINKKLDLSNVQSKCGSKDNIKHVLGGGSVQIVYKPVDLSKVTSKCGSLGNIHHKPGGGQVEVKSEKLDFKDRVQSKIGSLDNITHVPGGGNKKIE
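ThT emission at 510 nm, taken 1 hr after adding 30 uM dye, quantifies aggregates formed when 20 uM heparin acts on human tau K18 P301L for 6 hr at 37 C.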
Coupling enz = qHTS Assay for Inhibitors of Fructose-1,6-bisphosphate Aldolase from Giardia Lamblia: Coupling assay counterscreen | coupling enzyme system counterscreen, AmpLite Red fluorescence | activity change, negative = inhibition, % at 58.2 µM, hits read low | hit rate 0.67% among 290,000 | AID 2472, 2010; in the data active means activity change below about -30%
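First, compound is pin-transferred into glyceraldehyde-3-phosphate coupling-enzyme reagent at 57.5 uM final and held 10 min at RT. Next, substrate, coupling system and AmpLite Red are added. After 20 min RT, fluorescence (525/598 nm) is read.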
Tau FP inhib = qHTS for Inhibitors of Tau Fibril Formation, Fluorescence Polarization; Potency, µM (doses to about 57.7 µM), inactives show at the top dose activity, negative = inhibition, most hits filed as inhibitors; K18 P301L tau heparin fibrillization, Alexa594 FP, 6 h; Microtubule-associated protein tau (Homo sapiens), P10636; AID 1468, 2008; hit rate 0.39% among 280,000; further: potency means the concentration at half of the fitted maximal effect; nearly all actives have a fitted effect of over 55% in size
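K18 P301L tau (15 uM unlabeled/0.24 uM Alexa 594-labeled, final) + compound + heparin 20 uM final; 100 mM NaOAc pH 7; 6 hr 37 C; ThT 30 uM final added, 1 hr RT; FP ex 555/em 632 nm.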
* marks the source's active call; other numbers are inactive results; [ ] = another dose, or the depositor's remark. Unless noted, the call rests on the fitted dose curve; in most records, active means well fitted curve in the direction sought with a large enough effect; inconclusive means small, poorly fitted or top-dose-only effect, or another doubt; inactive means no such curve, though single readings can be large; an effect the other way counts as inactive or inconclusive. Unless noted, on the % scale 0 is the no-effect control and ±100 the full control effect.

COc1ccccc1C1CCN(c2cc(O)ccc2[N+](=O)[O-])CC1 was read as KDM4E inh 0%, Sfp PPTase inh 4%, Tau fluor counter inconclusive, Tau fibril ThT 20µM*, Coupling enz -1 and Tau FP inhib inconclusive.
Screening COC(=O)CSc1ncnc2c1sc1nc(-c3ccco3)c3c(c12)CC(C)(C)OC3 returned KDM4E inh inconclusive, Sfp PPTase inh 11µM*, Tau fluor counter -9%, Tau fibril ThT inconclusive, Coupling enz 1 and Tau FP inhib -9%.
O=C(CC(c1ccco1)S(=O)(=O)c1ccccc1)c1ccc(F)cc1 (centres undefined) was read as KDM4E inh inconclusive, Sfp PPTase inh 7.9µM*, Tau fluor counter -2%, Tau fibril ThT -17%, Coupling enz 1 and Tau FP inhib 1%.
Screening COc1cc(C(=S)N2CCCC2)ccc1O returned KDM4E inh -4%, Sfp PPTase inh inconclusive, Tau fluor counter 3%, Tau fibril ThT 4%, Coupling enz 1 and Tau FP inhib 0%.
O=[N+]([O-])c1ccc(O)c(/C=N/n2c(-c3ccccc3)n[nH]c2=S)c1 was read as Sfp PPTase inh inconclusive and Coupling enz 8.
`C[C@H]([C@H](C)N1CC(=O)NC(=O)C1)N1CC(=O)NC(=O)C1` gave Sfp PPTase inh inconclusive, Tau fluor counter -18%, Tau fibril ThT inconclusive, Coupling enz 1 and Tau FP inhib inconclusive.
For CC(=O)Oc1ccc(N2C(=O)C3C(C2=O)C2(C)C=CC3(C)O2)cc1 (centres undefined) the results were KDM4E inh -3%, Sfp PPTase inh 7.9µM*, Tau fluor counter -4%, Tau fibril ThT -11%, Coupling enz -3 and Tau FP inhib -9%.
`COc1ccccc1CNc1nc(C)c(C(=O)N(C)C)s1` gave Sfp PPTase inh 45µM* and Coupling enz 0.
`CCn1c(SCC(=O)N/N=C/C=C/c2ccco2)nnc1-c1ccccc1` gave KDM4E inh inconclusive, Sfp PPTase inh -29%, Tau fluor counter -15%, Tau fibril ThT inconclusive, Coupling enz 1 and Tau FP inhib inconclusive.
Cc1ccc(C2=NOC(=O)/C2=C\c2ccc(C)o2)cc1 was read as KDM4E inh -19%, Sfp PPTase inh 40µM*, Tau fluor counter -21%, Tau fibril ThT inconclusive, Coupling enz 1 and Tau FP inhib 0%.
For CC#CCN1c2ccccc2[C@]23C[C@@H](C(=O)OC)N(S(=O)(=O)c4c(C)noc4C)C2=NC(C(=O)OC)=C(C(=O)OC)[C@H]13 the results were KDM4E inh 4%[11.4 µM], Sfp PPTase inh 15%, Tau fluor counter 4%[11.6 µM], Tau fibril ThT inconclusive, Coupling enz 2 and Tau FP inhib 1%[11.6 µM].
Screening Cc1ccc(C(=O)OC[C@H]2O[C@H](Cl)C[C@@H]2OC(=O)c2ccc(C)cc2)cc1 returned KDM4E inh 7%, Sfp PPTase inh -7%, Tau fluor counter -2%, Tau fibril ThT -17%, Coupling enz 2 and Tau FP inhib 3%.
Fc1ccc(C(c2ccc(F)cc2)N2CCN(C/C=C\c3ccccc3)CC2)cc1 was read as KDM4E inh -2%, Sfp PPTase inh -1%, Tau fluor counter -14%, Tau fibril ThT -16%, Coupling enz 0 and Tau FP inhib -3%.
`CCC(=O)Nc1nc2ccc(S(C)(=O)=O)cc2s1` gave KDM4E inh -4%, Sfp PPTase inh 17%, Tau fluor counter 7%, Tau fibril ThT 3%, Coupling enz -2 and Tau FP inhib 5%.
CCOC(=O)c1ccc(NC(=O)C(C)N(c2ccc(OCC)cc2)S(C)(=O)=O)cc1 (centres undefined) was read as Tau fluor counter -29%, Tau fibril ThT inconclusive and Tau FP inhib -10%.
Screening Cc1cc(Nc2ccccc2)nc(NCc2ccccc2)n1 returned KDM4E inh inconclusive, Sfp PPTase inh 25µM*, Tau fluor counter 18µM*[quencher], Tau fibril ThT -10%, Coupling enz 1 and Tau FP inhib inconclusive.
`CCCN1C(=O)C(O)(CC(=O)c2ccc(OC)c(OC)c2)c2ccccc21` (centres undefined) gave Tau fluor counter 0%, Tau fibril ThT 12% and Tau FP inhib -9%.
For C=Cc1c(C)c2cc3[nH]c(cc4nc(cc5nc(cc1[nH]2)C(C)=C5CCC(=O)O)C(CCC(=O)O)=C4C)c(C)c3C=C the results were KDM4E inh -12%, Sfp PPTase inh 0%, Tau fluor counter 16µM*[quencher], Tau fibril ThT 16µM*, Coupling enz -14 and Tau FP inhib 25µM*.
COc1ccc2[nH]c(=O)c(CN(C(C)=O)C3CCCCC3)cc2c1 was read as KDM4E inh inconclusive, Sfp PPTase inh 11%, Tau fluor counter 1%, Tau fibril ThT 12%, Coupling enz 3 and Tau FP inhib -3%.
Screening Clc1ccc(-c2nc3nc4ccccc4nc3n2Cc2ccco2)cc1 returned KDM4E inh -3%, Sfp PPTase inh 7.1µM*, Tau fluor counter -11%, Tau fibril ThT -3%, Coupling enz -4 and Tau FP inhib 1%.
O=C(c1cnccn1)N1CCC2(CCCN(Cc3nccs3)C2)CC1 was read as Sfp PPTase inh 14% and Coupling enz 0.
For O=C(NCCc1ccccc1)c1ccc2nc(-c3ccco3)c(-c3ccco3)nc2c1 the results were KDM4E inh inconclusive, Sfp PPTase inh 25µM*, Tau fluor counter inconclusive, Tau fibril ThT 7.1µM*, Coupling enz -37* and Tau FP inhib inconclusive.
Screening COc1cccc(NC2c3ccccc3C(=O)N2Cc2ccco2)c1 (centres undefined) returned KDM4E inh 1%, Sfp PPTase inh inconclusive, Tau fluor counter -13%, Tau fibril ThT -17%, Coupling enz -2 and Tau FP inhib 5%.
CCOC(=O)CC(=O)CSc1nccc(-c2cccnc2)n1 was read as KDM4E inh -14%, Sfp PPTase inh 56µM*, Tau fluor counter 13%, Coupling enz 0 and Tau FP inhib -4%.
CNc1cc([N+](=O)[O-])ccc1OCc1ccccc1 was read as KDM4E inh -6%, Sfp PPTase inh -8%, Tau fluor counter inconclusive, Tau fibril ThT 11µM*, Coupling enz -12 and Tau FP inhib -4%.
Cn1ccnc1Sc1nc2ccccc2nc1NS(=O)(=O)c1ccccc1 was read as KDM4E inh inconclusive, Sfp PPTase inh 50µM*, Tau fluor counter 13%, Tau fibril ThT 5%, Coupling enz 7 and Tau FP inhib -3%.
`COc1ccccc1CN(Cc1c(Cl)cccc1Cl)S(=O)(=O)c1ccc(Br)cc1` gave Tau fluor counter -6%, Tau fibril ThT 8% and Tau FP inhib -4%.
